From the supplement of paper PMC10849652
The full data set covers some 8,800 targets. This sample favours those with a hit. About 0.5% of all pairs of compound and target were hits. A number with no mark means an inactive call.

compound: Cc1sc2c(c1C)C(c1ccc(Cl)cc1)=N[C@@H](CC(=O)OC(C)(C)C)c1nnc(C)n1-2; assay: log2 fold change, soluble protein after heating vs DMSO (PISA); higher = thermal stabilisation; K562 lysate, 10 uM; active = over 0.2 and 3.5 SD of the protein, either way, in both replicates (recomputed)
In short: (§1)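 Values give the log-two fold change in thermal stability against solvent controls, from duplicates. Crude K562 extract at 1 mg/mL protein, made by dounce homogenisation in PBS pH 7.4 with 1 mM MgCl2, was treated with 10 μM compound for 30 min. After 3 min heating across 48°C-58°C, aliquots were pooled, adjusted to 0.5% NP-40 at 4°C and centrifuged at 21,000xg for 90 min. The supernatant was measured by TMTpro 16plex LC-MS/MS with channel sums equalised.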

Chain of UniProt O76041 (O76041 whole entry, looked up): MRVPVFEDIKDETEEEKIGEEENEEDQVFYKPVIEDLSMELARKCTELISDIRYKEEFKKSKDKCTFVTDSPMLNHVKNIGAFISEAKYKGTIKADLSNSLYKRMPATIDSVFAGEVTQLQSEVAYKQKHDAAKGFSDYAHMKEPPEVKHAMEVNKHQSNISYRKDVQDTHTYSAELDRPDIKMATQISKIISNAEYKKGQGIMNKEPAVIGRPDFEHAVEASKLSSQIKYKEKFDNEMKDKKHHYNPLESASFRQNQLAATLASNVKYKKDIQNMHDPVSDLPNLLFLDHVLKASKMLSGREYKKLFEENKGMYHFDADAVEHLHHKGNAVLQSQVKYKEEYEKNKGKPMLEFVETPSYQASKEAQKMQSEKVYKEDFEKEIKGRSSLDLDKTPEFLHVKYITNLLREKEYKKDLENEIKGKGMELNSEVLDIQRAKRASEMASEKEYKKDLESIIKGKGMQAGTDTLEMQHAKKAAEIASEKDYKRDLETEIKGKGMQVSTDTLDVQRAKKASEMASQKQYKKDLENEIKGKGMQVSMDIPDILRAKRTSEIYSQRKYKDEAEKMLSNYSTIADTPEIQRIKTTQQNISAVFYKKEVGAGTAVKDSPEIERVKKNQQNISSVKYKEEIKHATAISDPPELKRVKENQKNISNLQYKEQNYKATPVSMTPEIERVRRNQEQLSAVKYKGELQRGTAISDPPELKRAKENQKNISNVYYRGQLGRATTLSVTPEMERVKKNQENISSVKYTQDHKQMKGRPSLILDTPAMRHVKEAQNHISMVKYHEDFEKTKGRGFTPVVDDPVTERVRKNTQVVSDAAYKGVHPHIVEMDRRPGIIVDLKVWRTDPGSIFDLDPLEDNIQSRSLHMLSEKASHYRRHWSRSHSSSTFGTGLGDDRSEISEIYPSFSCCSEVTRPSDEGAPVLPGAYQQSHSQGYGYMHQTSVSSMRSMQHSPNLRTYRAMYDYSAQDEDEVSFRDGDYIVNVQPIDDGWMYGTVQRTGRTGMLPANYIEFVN
Chain of UniProt Q147X3 (Q147X3 whole entry, looked up): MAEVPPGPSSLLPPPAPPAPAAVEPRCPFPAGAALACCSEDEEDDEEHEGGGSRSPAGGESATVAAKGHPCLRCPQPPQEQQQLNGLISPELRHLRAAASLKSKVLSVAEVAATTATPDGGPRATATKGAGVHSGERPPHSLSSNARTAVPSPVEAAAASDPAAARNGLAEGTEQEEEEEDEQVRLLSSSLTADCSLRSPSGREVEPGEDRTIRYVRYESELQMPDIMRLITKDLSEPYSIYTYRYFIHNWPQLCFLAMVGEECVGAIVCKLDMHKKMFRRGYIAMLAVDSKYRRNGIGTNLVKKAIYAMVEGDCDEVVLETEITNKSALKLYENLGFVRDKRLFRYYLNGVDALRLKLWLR
Chain of UniProt P21359 (P21359 whole entry, looked up): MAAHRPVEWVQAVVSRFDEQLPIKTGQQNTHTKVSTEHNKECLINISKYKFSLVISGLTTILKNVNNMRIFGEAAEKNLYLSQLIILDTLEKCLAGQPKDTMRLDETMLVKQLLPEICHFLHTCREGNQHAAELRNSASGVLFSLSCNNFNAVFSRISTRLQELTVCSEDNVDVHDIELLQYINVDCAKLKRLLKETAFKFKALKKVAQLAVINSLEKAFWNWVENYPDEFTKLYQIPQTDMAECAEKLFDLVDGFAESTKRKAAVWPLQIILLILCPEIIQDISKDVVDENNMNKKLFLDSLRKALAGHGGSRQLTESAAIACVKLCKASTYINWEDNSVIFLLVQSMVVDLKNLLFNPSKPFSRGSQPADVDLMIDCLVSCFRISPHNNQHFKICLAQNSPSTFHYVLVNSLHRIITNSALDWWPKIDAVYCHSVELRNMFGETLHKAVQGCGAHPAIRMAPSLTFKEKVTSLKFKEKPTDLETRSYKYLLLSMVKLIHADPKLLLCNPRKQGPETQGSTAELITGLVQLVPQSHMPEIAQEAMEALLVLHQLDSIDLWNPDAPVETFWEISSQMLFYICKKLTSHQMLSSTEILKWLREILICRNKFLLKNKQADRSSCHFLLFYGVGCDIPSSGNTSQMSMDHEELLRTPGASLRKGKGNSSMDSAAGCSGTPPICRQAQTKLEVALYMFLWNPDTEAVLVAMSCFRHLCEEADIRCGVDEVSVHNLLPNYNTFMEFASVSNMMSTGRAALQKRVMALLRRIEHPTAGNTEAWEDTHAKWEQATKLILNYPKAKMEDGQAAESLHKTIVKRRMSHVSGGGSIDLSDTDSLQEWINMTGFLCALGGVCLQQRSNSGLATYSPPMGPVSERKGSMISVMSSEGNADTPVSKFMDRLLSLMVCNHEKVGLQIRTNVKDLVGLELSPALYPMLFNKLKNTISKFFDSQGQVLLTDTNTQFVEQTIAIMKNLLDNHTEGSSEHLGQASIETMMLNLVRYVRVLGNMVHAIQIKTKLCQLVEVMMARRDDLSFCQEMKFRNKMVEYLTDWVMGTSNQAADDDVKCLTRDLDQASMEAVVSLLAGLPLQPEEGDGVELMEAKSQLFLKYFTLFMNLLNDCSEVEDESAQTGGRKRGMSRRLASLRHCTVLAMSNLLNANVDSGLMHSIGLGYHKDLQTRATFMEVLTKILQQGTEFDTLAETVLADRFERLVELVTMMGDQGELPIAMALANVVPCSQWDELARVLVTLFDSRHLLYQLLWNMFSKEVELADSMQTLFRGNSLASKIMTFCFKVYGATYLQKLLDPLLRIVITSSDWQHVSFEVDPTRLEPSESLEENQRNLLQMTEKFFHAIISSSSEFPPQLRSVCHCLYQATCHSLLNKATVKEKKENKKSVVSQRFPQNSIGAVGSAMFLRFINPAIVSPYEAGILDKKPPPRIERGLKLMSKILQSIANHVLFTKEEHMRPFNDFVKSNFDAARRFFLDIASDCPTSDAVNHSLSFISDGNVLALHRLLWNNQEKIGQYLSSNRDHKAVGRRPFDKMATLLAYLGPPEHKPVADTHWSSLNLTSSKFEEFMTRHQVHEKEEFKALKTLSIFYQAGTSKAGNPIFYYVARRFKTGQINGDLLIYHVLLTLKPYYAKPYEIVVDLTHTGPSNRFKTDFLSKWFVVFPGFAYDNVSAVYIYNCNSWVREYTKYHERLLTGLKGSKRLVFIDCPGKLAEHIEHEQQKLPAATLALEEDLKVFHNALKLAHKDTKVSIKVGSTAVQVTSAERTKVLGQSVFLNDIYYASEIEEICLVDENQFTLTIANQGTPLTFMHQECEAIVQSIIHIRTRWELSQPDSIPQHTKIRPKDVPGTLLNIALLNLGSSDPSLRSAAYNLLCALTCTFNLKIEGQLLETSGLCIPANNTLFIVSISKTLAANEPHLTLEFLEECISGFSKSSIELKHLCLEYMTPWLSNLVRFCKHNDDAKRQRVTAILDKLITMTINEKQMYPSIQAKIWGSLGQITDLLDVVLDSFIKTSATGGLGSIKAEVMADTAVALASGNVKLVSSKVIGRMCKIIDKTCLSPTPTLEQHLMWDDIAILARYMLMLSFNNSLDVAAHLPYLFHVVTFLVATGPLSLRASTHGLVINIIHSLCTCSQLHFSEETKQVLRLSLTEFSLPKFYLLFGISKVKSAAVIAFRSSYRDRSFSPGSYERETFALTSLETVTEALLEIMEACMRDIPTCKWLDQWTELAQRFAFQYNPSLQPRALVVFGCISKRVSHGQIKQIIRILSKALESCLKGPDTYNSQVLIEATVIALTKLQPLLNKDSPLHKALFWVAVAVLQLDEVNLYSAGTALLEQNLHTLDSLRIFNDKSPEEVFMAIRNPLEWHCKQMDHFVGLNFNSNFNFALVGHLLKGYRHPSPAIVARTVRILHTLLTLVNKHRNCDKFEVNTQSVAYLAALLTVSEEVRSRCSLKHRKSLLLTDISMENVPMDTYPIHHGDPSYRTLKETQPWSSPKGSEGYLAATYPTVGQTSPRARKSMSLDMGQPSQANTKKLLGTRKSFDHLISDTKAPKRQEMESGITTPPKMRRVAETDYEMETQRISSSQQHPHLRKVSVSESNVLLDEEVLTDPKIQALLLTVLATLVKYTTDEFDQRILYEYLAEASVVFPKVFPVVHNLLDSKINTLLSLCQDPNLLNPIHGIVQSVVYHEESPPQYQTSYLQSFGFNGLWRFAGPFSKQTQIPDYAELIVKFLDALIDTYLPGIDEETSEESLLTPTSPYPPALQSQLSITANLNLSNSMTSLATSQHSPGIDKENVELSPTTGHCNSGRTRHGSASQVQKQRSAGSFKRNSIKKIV
Chain of UniProt Q9BSD7 (Q9BSD7 whole entry, looked up): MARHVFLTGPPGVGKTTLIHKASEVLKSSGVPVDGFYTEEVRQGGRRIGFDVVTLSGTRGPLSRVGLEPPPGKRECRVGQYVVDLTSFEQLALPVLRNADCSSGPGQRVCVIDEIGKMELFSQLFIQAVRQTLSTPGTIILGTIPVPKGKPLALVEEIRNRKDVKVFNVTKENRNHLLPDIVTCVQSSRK
Chain of UniProt Q9NZJ9 (Q9NZJ9 whole entry, looked up): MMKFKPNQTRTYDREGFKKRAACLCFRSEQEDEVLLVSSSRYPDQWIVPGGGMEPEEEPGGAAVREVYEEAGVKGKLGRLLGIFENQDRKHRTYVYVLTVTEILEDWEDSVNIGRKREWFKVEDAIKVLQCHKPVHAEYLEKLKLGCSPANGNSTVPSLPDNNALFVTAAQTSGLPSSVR
Chain of UniProt Q96I59 (Q96I59 whole entry, looked up): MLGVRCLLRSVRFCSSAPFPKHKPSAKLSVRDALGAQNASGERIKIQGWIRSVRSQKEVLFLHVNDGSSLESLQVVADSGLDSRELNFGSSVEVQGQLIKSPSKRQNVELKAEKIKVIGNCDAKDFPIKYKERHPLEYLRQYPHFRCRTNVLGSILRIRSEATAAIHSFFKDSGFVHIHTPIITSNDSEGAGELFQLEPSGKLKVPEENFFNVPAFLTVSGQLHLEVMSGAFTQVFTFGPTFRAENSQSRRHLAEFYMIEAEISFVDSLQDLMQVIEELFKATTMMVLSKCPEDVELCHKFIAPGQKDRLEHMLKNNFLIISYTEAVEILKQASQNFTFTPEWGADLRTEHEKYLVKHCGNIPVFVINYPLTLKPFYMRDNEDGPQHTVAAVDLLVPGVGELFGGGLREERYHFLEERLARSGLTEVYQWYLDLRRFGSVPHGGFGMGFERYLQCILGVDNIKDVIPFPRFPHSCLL

| Target | log2 fold change |
| --- | --- |
| MRPS12 (UniProt O15235) | 0.039 |
| NUDT4 (UniProt Q9NZJ9) | 0.075 |
| NEBL (UniProt O76041) | 0.043 |
| MYO1D (UniProt O94832) | -0.006 |
| NELFA (UniProt Q9H3P2) | -0.037 |
| NAA30 (UniProt Q147X3) | 0.02 |
| NADK2 (UniProt Q4G0N4) | 0.045 |
| MSH2 (UniProt P43246) | 0.001 |
| PARD3 (UniProt Q8TEW0) | 0.09 |
| NTPCR (UniProt Q9BSD7) | 0.034 |
| NEK9 (UniProt Q8TD19) | 0.017 |
| OPA1 isoform 2 (UniProt O60313) | 0.005 |
| MYH11 isoform 2 (UniProt P35749) | -0.065 |
| NCOR1 (UniProt O75376) | 0.015 |
| NFATC2 (UniProt Q13469) | 0.031 |
| NEBL isoform 2 (UniProt O76041) | -0.07 |
| OTC (UniProt P00480) | -0.38 |

| Target | log2 fold change |
| --- | --- |
| NARS2 (UniProt Q96I59) | 0.053 |
| MYO9A isoform 4 (UniProt B2RTY4) | -0.027 |
| NDUFAF5 (UniProt Q5TEU4) | -0.174 |
| NUP210 (UniProt Q8TEM1) | 0.04 |
| NUP98 (UniProt P52948) | 0.052 |
| NDUFA4 (UniProt O00483) | 0.035 |
| OGT (UniProt O15294) | 0.067 |
| NONO (UniProt Q15233) | 0.026 |
| PAN2 isoform 2 (UniProt Q504Q3) | -0.044 |
| PAK4 (UniProt O96013) | -0.021 |
| NCAPG2 (UniProt Q86XI2) | 0.025 |
| NUCB2 (UniProt P80303) | -0.021 |
| MSH6 (UniProt P52701) | 0.006 |
| NGLY1 (UniProt Q96IV0) | -0.018 |
| NAT1 (UniProt P18440) | 0.015 |
| MSH3 (UniProt P20585) | -0.008 |
| NF1 (UniProt P21359) | -0.009 |

compound: c1ccc([C@@H]2C[C@H]2NC2CCNCC2)cc1; assay: as above
In short: as §1

| Target | log2 fold change |
| --- | --- |
| MRPS12 (UniProt O15235) | 0.026 |
| NUDT4 (UniProt Q9NZJ9) | 0.242 |
| NEBL (UniProt O76041) | 0.014 |
| MYO1D (UniProt O94832) | 0.02 |
| NELFA (UniProt Q9H3P2) | 0.054 |
| NAA30 (UniProt Q147X3) | -0.013 |
| NADK2 (UniProt Q4G0N4) | -0.012 |
| MSH2 (UniProt P43246) | 0.065 |
| PARD3 (UniProt Q8TEW0) | -0.024 |
| NTPCR (UniProt Q9BSD7) | 0.029 |
| NEK9 (UniProt Q8TD19) | -0.032 |
| OPA1 isoform 2 (UniProt O60313) | 0.084 |
| MYH11 isoform 2 (UniProt P35749) | 0.025 |
| NCOR1 (UniProt O75376) | 0.001 |
| NFATC2 (UniProt Q13469) | -0.1 |
| NEBL isoform 2 (UniProt O76041) | -0.094 |
| OTC (UniProt P00480) | -2.16 (active) |

| Target | log2 fold change |
| --- | --- |
| NARS2 (UniProt Q96I59) | -0.05 |
| MYO9A isoform 4 (UniProt B2RTY4) | -0.02 |
| NDUFAF5 (UniProt Q5TEU4) | 0.004 |
| NUP210 (UniProt Q8TEM1) | 0.028 |
| NUP98 (UniProt P52948) | -0.003 |
| NDUFA4 (UniProt O00483) | 0.287 |
| OGT (UniProt O15294) | 0.039 |
| NONO (UniProt Q15233) | 0.074 |
| PAN2 isoform 2 (UniProt Q504Q3) | 0.007 |
| PAK4 (UniProt O96013) | -0.14 |
| NCAPG2 (UniProt Q86XI2) | 0.001 |
| NUCB2 (UniProt P80303) | 0.079 |
| MSH6 (UniProt P52701) | 0.014 |
| NGLY1 (UniProt Q96IV0) | -0.07 |
| NAT1 (UniProt P18440) | 0.011 |
| MSH3 (UniProt P20585) | 0.04 |
| NF1 (UniProt P21359) | 0.016 |
